Data published in PubChem BioAssay AID455 (Sanford-Burnham Center for Chemical Genomics, 2006).
The campaign covered roughly 10,000 compounds. About 20 (0.2%) were called active. What follows is part of a selection rich in actives, with near analogues and random picks from the rest. Values without a mark were called inactive.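 How the source made its calls: active means a compound raising TNF-alpha-driven VCAM-1 surface staining, with its hit status upheld on visual or statistical review; inactive means the rest, including hits rejected on review.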

test: enhancers of VCAM-1 display on endothelial cells, cell-based, plate reader, pooled HUVEC, TNFa stimulus (AID 455); conditions: HUVEC TNFa-induced VCAM-1 immunofluorescence; stronger effect = higher value, 100% set by best visually verified hit,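 tested at 5 µM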;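 on augmentation: 0% = TNFa plus DMSO wells and 100% = a visually confirmed top hit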

**Q.** For `CC1(C)Cc2ccccc2C(N)=C1C#N`, which augmentation is on record?
**A.** The augmentation was “inactive”.

**Q.** With `CCOC(=O)NC(c1ccccc1)C1CCCCC1=O` (stereo unspecified) as the compound, how does the augmentation read?
**A.** Its augmentation is “inactive”.

**Q.** With `O=C(CCN1C(=O)COc2ccccc21)NCCN1CCN(c2cccc(Cl)c2)CC1` as the compound, how does the augmentation read?
**A.** Its augmentation is “inactive”.

**Q.** With `CN(C)c1cccc(C(=O)OCC(=O)NCc2ccco2)c1` as the compound, how does the augmentation read?
**A.** The augmentation was “inactive”.

**Q.** With `CC(C)n1nc(C(=O)Nc2nc3ccc(S(C)(=O)=O)cc3s2)c2ccccc2c1=O` as the compound, how does the augmentation read?
**A.** Its augmentation is “inactive”.

**Q.** For `CCN(CC)CCCNS(=O)(=O)c1ccc(OC)cc1`, which augmentation is on record?
**A.** The augmentation was “inactive”.

**Q.** For `CCOc1ccccc1C(=O)Nc1nnc(CC)s1`, which augmentation is on record?
**A.** Its augmentation is “inactive”.

**Q.** With `CCCCSc1nnc([C@H](C)NC(=O)OC(C)(C)C)o1` as the compound, how does the augmentation read?
**A.** The augmentation was “inactive”.

**Q.** With `O=C(CN1CCN(Cc2ccc(F)cc2Cl)C1=O)NCCCN1CCOCC1` as the compound, how does the augmentation read?
**A.** The augmentation was “inactive”.

**Q.** Which augmentation does the source give for `Cc1cc(NC(=O)CCCN2C(=O)c3cccnc3C2=O)no1` here?
**A.** The augmentation was 50.9% (active).

**Q.** With `c1cncc(-c2nc3c4ccccc4nc(N4CCC(N5CCCCC5)CC4)n3n2)c1` as the compound, how does the augmentation read?
**A.** The augmentation was “inactive”.

**Q.** For `CCn1c(=S)ccc2ccc(OC)cc21`, which augmentation is on record?
**A.** Its augmentation is “inactive”.

**Q.** With `O=c1oc2c3c4c(cc2s1)CCCN4CCC3` as the compound, how does the augmentation read?
**A.** Its augmentation is “inactive”.

**Q.** Which augmentation does the source give for `COc1ccc(CCN2C(=O)CC(N3CCN(S(=O)(=O)c4ccccc4)CC3)C2=O)cc1` (stereo unspecified) here?
**A.** The augmentation was “inactive”.

**Q.** With `COc1ccccc1NC(=O)NC(N)=O` as the compound, how does the augmentation read?
**A.** The augmentation was “inactive”.

**Q.** Which augmentation does the source give for `Cc1ccc(C)c(CSc2nnc(CCN)o2)c1` here?
**A.** The augmentation was “inactive”.

**Q.** For `c1ccc2c3nnc4n(c-3nc2c1)CCCS4`, which augmentation is on record?
**A.** Its augmentation is “inactive”.

**Q.** Which augmentation does the source give for `COCCn1c(-c2ccc(OC)c(OC)c2)nc2ccccc21` here?
**A.** The augmentation was 100% (active).

**Q.** For `O=C(c1ccc(S(=O)(=O)N2CCOCC2)cc1)N(c1ccc(F)cc1)C1C=CS(=O)(=O)C1` (stereo unspecified), which augmentation is on record?
**A.** Its augmentation is “inactive”.

**Q.** With `COc1ccc(-c2noc(CN3CCC(Cc4ccccc4)CC3)n2)cc1` as the compound, how does the augmentation read?
**A.** The augmentation was 30.2%.

**Q.** Which augmentation does the source give for `CN(Cc1ccccc1)S(=O)(=O)c1ccc(S(=O)(=O)N2CCN(CCC#N)CC2)cc1` here?
**A.** Its augmentation is “inactive”.

**Q.** Which augmentation does the source give for `CC(C)C(=O)N1CCN(c2nc(-c3ccccc3)c3c(c2C#N)CCCC3)CC1` here?
**A.** Its augmentation is “inactive”.

**Q.** Which augmentation does the source give for `CCOC(=O)c1ccccc1NC(=O)CSc1nc2c(c(=O)n(C)c(=O)n2C)n1C` here?
**A.** Its augmentation is “inactive”.

**Q.** Which augmentation does the source give for `COc1cc(NC(=O)C2CCCN2S(=O)(=O)c2cccc3cccnc23)cc(OC)c1OC` (stereo unspecified) here?
**A.** The augmentation was “inactive”.

**Q.** With `COc1ccc(S(=O)(=O)Nc2ccc(F)c(F)c2)cc1Cl` as the compound, how does the augmentation read?
**A.** Its augmentation is “inactive”.

**Q.** With `O=C(O)CCC(=O)c1c[nH]c2ccccc12` as the compound, how does the augmentation read?
**A.** Its augmentation is “inactive”.

**Q.** Which augmentation does the source give for `CC1CCN(C(=O)c2ccc(C(=O)N3CCC(C)CC3)cc2)CC1` here?
**A.** The augmentation was “inactive”.

**Q.** With `Cn1c(=O)cc(SCC(=O)NCc2cccnc2)c2ccccc21` as the compound, how does the augmentation read?
**A.** The augmentation was “inactive”.

**Q.** Which augmentation does the source give for `COc1cc2[nH]c(=O)c(C(=O)NCCCN3CCCCC3)c(O)c2cc1OC` here?
**A.** The augmentation was “inactive”.

**Q.** For `Cc1ccc(NC(=O)CSc2nnc(NC(=O)CN3CCOCC3)s2)cc1`, which augmentation is on record?
**A.** The augmentation was “inactive”.

**Q.** With `CCCCN(CCCC)C(=O)CN(C)S(=O)(=O)c1ccc2c(c1)n(C)c(=O)c(=O)n2C` as the compound, how does the augmentation read?
**A.** Its augmentation is “inactive”.

**Q.** For `CCOC(=O)N1CCN(C(=O)COc2ccc(Br)cc2Cl)CC1`, which augmentation is on record?
**A.** The augmentation was 61.2%.

**Q.** For `CCN(CC)c1ccc2c(C)c(-c3ccc(N)cc3)c(=O)oc2c1`, which augmentation is on record?
**A.** The augmentation was “inactive”.

**Q.** With `CCOC(=O)c1[nH]c(C)c(C(=O)Nc2ccc(Cl)cc2)c1C` as the compound, how does the augmentation read?
**A.** Its augmentation is “inactive”.

**Q.** Which augmentation does the source give for `Cc1nnc(NC(=O)CSc2nc3c(c(=O)n2C)SC(C)C3)s1` (stereo unspecified) here?
**A.** The augmentation was “inactive”.

**Q.** Which augmentation does the source give for `COc1ccc(NC(=O)CSc2nnc(Cc3cccn3C)n2-c2ccc(F)cc2)cc1` here?
**A.** Its augmentation is “inactive”.

**Q.** With `Cc1cc(C)n(-c2nc3sc4c(c3c3nnc(SCC(N)=O)n23)CC(C)(C)OC4)n1` as the compound, how does the augmentation read?
**A.** Its augmentation is “inactive”.

**Q.** Which augmentation does the source give for `COc1ccc2nc(NC(=O)c3ccoc3C)sc2c1` here?
**A.** The augmentation was “inactive”.

**Q.** For `COC(=O)C1C2C=CC3(CN(CC4CCCO4)C(=O)C13)O2` (stereo unspecified), which augmentation is on record?
**A.** The augmentation was “inactive”.

**Q.** With `O=C(CSc1nnc2scc(-c3ccccc3)n12)N1CCN(Cc2ccccc2)CC1` as the compound, how does the augmentation read?
**A.** Its augmentation is “inactive”.

**Q.** With `CCOC(=O)CN1C2=NCCN2c2ccccc21` as the compound, how does the augmentation read?
**A.** Its augmentation is “inactive”.

**Q.** With `COC(=O)c1ccc(Cl)c(NC(C)=O)c1` as the compound, how does the augmentation read?
**A.** Its augmentation is 82.8% (active).

**Q.** Which augmentation does the source give for `CN(C)c1ccc(C=Nc2ccc(N(C)C)cc2)cc1` here?
**A.** The augmentation was “inactive”.

**Q.** For `COc1ccccc1-c1nc(SCc2ccccn2)n[nH]1`, which augmentation is on record?
**A.** The augmentation was “inactive”.

**Q.** For `Cc1ccc(CN2C(=O)CCC2C(=O)NCC2CCCO2)cc1` (stereo unspecified), which augmentation is on record?
**A.** Its augmentation is “inactive”.

**Q.** With `COc1ccccc1C(O)P(=O)(OC(C)C)c1ccc(N(C)C)cc1` (stereo unspecified) as the compound, how does the augmentation read?
**A.** The augmentation was “inactive”.

**Q.** Which augmentation does the source give for `COC(=O)c1ccc2c(c1)C(=O)N(C1CCCCC1)C2=O` here?
**A.** The augmentation was “inactive”.

**Q.** For `Cc1cc2c(=O)n(CC(=O)N3CCN(c4ccccc4)CC3)cnc2s1`, which augmentation is on record?
**A.** The augmentation was “inactive”.

**Q.** With `Cc1cccnc1NC(=O)CCCN1C(=O)c2ccccc2C1=O` as the compound, how does the augmentation read?
**A.** Its augmentation is “inactive”.

**Q.** Which augmentation does the source give for `COc1ccc(-c2noc(C3CCCN(C(=O)CCc4ccccc4)C3)n2)cc1` (stereo unspecified) here?
**A.** The augmentation was “inactive”.

**Q.** Which augmentation does the source give for `O=C(NCCN1CCOCC1)NC1(C(F)(F)F)Oc2ccc(Cl)cc2O1` (stereo unspecified) here?
**A.** The augmentation was “inactive”.

**Q.** For `COc1cccc(NC(=O)CSc2nnc(-c3cccs3)n2C)c1`, which augmentation is on record?
**A.** The augmentation was “inactive”.

**Q.** Which augmentation does the source give for `CCCC(=O)Nc1cc(C)c2c(=O)oc3ccccc3c2n1` here?
**A.** The augmentation was “inactive”.

**Q.** With `COc1cccc(NC(=O)N2CCC(N3CCCCC3)CC2)c1` as the compound, how does the augmentation read?
**A.** Its augmentation is “inactive”.

**Q.** Which augmentation does the source give for `COc1cccc(CNC(=O)C2CCN(S(=O)(=O)c3ccc(F)cc3)CC2)c1` here?
**A.** The augmentation was “inactive”.

**Q.** With `COc1ccc(OC)c(NC(=O)C2C3CC4OC(=O)C2C4C3)c1` (stereo unspecified) as the compound, how does the augmentation read?
**A.** Its augmentation is “inactive”.
